Source: PubChem BioAssay
HT1080 IDH1KD tx = toxicity to HT-1080 IDH1 knockdown cells (counter line); AID 686971; 360,000 tested, 2% active; Potency, µM (series often up to 46.1 µM), inactives show at the top dose activity, negative = toxicity, usual class: cytotoxic; HT-1080 IDH1 knockdown viability, ATP luminescence, 48 h;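 further: potency means the concentration at half of the fitted maximal effect; 0% = DMSO wells and -100% = cell-free medium wells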
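Using the IDH1-knockdown HT-1080 line run in the same batch and compound series as the NT line, viability after 48 h at 37 °C was determined by CellTiter-Glo luminescence and expressed as % activity.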
IL-1B inflam inh = inflammasome signaling inhibition, IL-1 beta readout; THP-1 LPS/ATP IL-1B secretion, AlphaLISA, 16 h; hits give low values; activity change, % at 57.5 µM; 360,000 tested, 4.7% active; in the data active means activity change below about -50%; inconclusive means mostly about -30% to -49%
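Secreted IL-1B measured by AlphaLISA bead assay after 16 h compound exposure of THP-1 cells; compounds (final up to 57.5 uM) added 1 h before LPS (250 ng/mL) and ATP (1.25 mM) stimulation; lower signal means less secretion.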
HT1080NT lethal = kills 2HG-producing HT-1080-NT fibrosarcoma cells. 360,000 tested, 1.6% active. HT-1080-NT fibrosarcoma viability, CellTiter-Glo ATP luminescence, 48 h. Potency, µM (titrated, usually from 46.1 µM), for inactives: at the highest dose activity, negative = less viability, most hits filed as cytotoxic. AID 686970;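 further: NT is the 2HG producing partner of a matched IDH1 knockdown line; potency means the concentration at half of the fitted maximal effect; 0% = DMSO-treated cells and -100% = media-only wells without cells; nearly all actives have a fitted effect of over 55% in size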
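750 cells/well, RPMI + 5% FBS; 2 h settle, compound pin-transfer, 48 h at 37 degrees C. CellTiter-Glo 10 min RT, luminescence. Normalized to DMSO and media-only wells.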
DT40 TDP1 CPT = growth inhibition of DT40 Tdp1-/-;hTDP1 cells with camptothecin (screen for TDP1 inhibitors). chicken DT40 Tdp1-/-;hTDP1 cells + 20 nM CPT, ATP luminescence, 48 h. Potency, µM (titrated, usually from 46.2 µM), for inactives: at the highest dose activity change, negative = growth inhibition, hits mostly inhibitors. 420,000 tested, 12% active. AID 686979; further: potency means the concentration at half of the fitted maximal effect; nearly all actives have a fitted effect of over 55% in size
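Chicken DT40 Tdp1-/- cells complemented with human TDP1, 400 cells/well, exposed to compounds plus 20 nM camptothecin for at least 48 h at 37 C; viability read as ATP content by CellTiter-Glo luminescence.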
DT40 TDP1 no CPT = qHTS for Inhibitors of human tyrosyl-DNA phosphodiesterase 1 (TDP1): qHTS in cells in absence of CPT | AID 686978, 2013 | DT40 Tdp1-/- hTDP1 cells, no CPT, ATP luminescence, 48 h | Potency, µM (titrated, usually from 46.2 µM), for the others: at the top dose activity change, negative = growth inhibition, usual class: inhibitors | 420,000 tested, 15% active; further: potency means the concentration at half of the fitted maximal effect; nearly all actives have a fitted effect of over 55% in size
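Stably hTDP1-transfected Tdp1-null chicken DT40 cells were treated with library compounds minus camptothecin and grown for at least 48 hr at 37 °C, after which cellular ATP was quantified by luminescence.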
ELG1 repair inh = blocks ELG1-dependent DNA repair in HEK293T cells; HEK293T ELG1-luciferase reporter, luminescence, 16 h; DNA damage induced by 5-fluorouridine; Potency, µM (top dose mostly 46.1 µM), inactives show at the highest dose activity change, negative = inhibition, most hits filed as inhibitors; 330,000 tested, 2.3% active; further: potency means the concentration at half of the fitted maximal effect; nearly all actives have a fitted effect of over 55% in size
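HEK293T cells expressing luciferase-tagged ELG1 (2,000/well) received 5-Fluorouridine plus compound or DMSO for 16 hr at 37 °C. Luciferase was read by ONE-Glo luminescence after 30 min at room temperature.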
Starred values were filed as active, the others as inactive; u = inconclusive; x = not tested or not shown. Most compounds without a hit are left out; they make up all but 19% or so of the library. Unless noted, the call rests on the fitted dose curve; in most records, active means well fitted curve in the direction sought with a large enough effect; inconclusive means small, poorly fitted or top-dose-only effect, or another doubt; inactive means no such curve, though single readings can be large; an effect the other way counts as inactive or inconclusive. Unless noted, on the % scale 0 is the no-effect control and ±100 the full control effect.

SMILES	HT1080 IDH1KD tx	IL-1B inflam inh	HT1080NT lethal	DT40 TDP1 CPT	DT40 TDP1 no CPT	ELG1 repair inh
Cc1ccc(C(=O)N2C(CC(=O)Nc3ccc(Cl)cc3)C(=O)NC3CCCCC32)cc1 (stereo unspecified)	5.17µM*	-25.5	5.8µM*	16.4µM*	u	-10.6%
O=C(NCc1ccccc1)c1cccc2c(-c3cccnc3)coc12	-14.2%	-28.3	0.0%	u	u	x
COC[C@H]1CCCN1c1ccc2c(c1)O[C@H](COCc1ccccc1)CN([C@@H](C)c1ccccc1)S2(=O)=O	0.7%	23.5	9.7%	u	16.4µM*	x
O=C(c1ccc2[nH]ccc2c1)N1CCCC(Nc2ccccc2)C1 (stereo unspecified)	-3.3%	-13.1	12.4%	-2.9%	9.9%	u
Cc1ccccc1NC(=O)CSc1nc(-c2ccccc2)cn1-c1ccccc1F	x	x	x	u	23.1µM*	x
NC(=O)CSc1ccc2nnc(-c3ccncc3)n2n1	x	x	x	10.4%	-16.6%	x
Cc1sc2cc3c(c(C(=O)c4ccccc4)[n+]2c1C)-c1cccc2cccc-3c12	8.2µM*	-96.6*	8.2µM*	1.03µM*	1.3µM*	23.1µM*
COc1ccc(CC(=O)N(CC2CCCO2)c2nc3ccccc3s2)cc1 (stereo unspecified)	-0.7%	9.4	-2.2%	u	13µM*	u
Cc1ccc(C(=O)/C=C/c2cn(CC(O)CN3CCCCCC3)c3ccccc23)cc1 (stereo unspecified)	x	x	x	11.6µM*	20.6µM*	x
COc1ccc(NS(=O)(=O)c2ccc(NC(=O)Cc3cccs3)cc2)cc1	-19.6%	8.4	-14.4%	u	14.6µM*	-12.5%
O=C(NC(=S)NNC(=O)c1ccccc1O)c1ccco1	u	22.5	u	20.6µM*	18.4µM*	26.1%
COc1ccc2ccccc2c1CN1CCN(C(=O)c2ccccc2)CC1	-13.6%	u	-27.0%	u	14.6µM*	18.4µM*
COc1ccc(OC)c(S(=O)(=O)Nc2cccc3ccccc23)c1	-11.2%	17.8	-19.1%	-13.7%	u	x
COc1ccc(N2CCN(C(=O)C3CCCN(S(=O)(=O)c4ccc5c(c4)oc(=O)n5C)C3)CC2)cc1 (stereo unspecified)	-7.1%	32.2	12.9%	11.6µM*	10.3µM*	-17.5%
O=c1[nH]c2ccc(NS(=O)(=O)c3ccc(F)cc3)cc2s1	x	x	x	-0.3%	u	x
O=S(=O)(NCCN1CCCC1)c1ccc(Br)cc1	1.5%	-4.8	-9.1%	-14.5%	-1.2%	-2.9%
Cc1ccc2occ(C(c3nnnn3C3CCCC3)N3CCN(C(=O)c4ccco4)CC3)c(=O)c2c1 (stereo unspecified)	u	-64.1*	-26.2%	16.4µM*	u	u
CCOC(=O)N1CCN(C(=O)c2cc3c(s2)-c2c(C)cccc2OC3)CC1	-2.2%	-2.7	14.3%	u	u	-5.4%
CCOC(=O)c1c(NC(=O)c2ccccc2)sc2c(O)c(CN(CC)CC)ccc12	u	0.4	-4.2%	23.1µM*	18.4µM*	1.8%
CC(OC(=O)/C=C/c1ccco1)C(=O)Nc1cccc([N+](=O)[O-])c1 (stereo unspecified)	1.7%	17.7	3.7%	18.4µM*	18.4µM*	-14.7%
CCN1C(=O)[C@H]2[C@@H](c3ccc(OC)cc3)N[C@]3(CCCN(Cc4ccc(C)cc4)C3=O)[C@H]2C1=O	-1.2%	-2.8	1.7%	-11.0%	u	x
CC(C)c1ccc(-c2c(NCCc3ccccc3)c(=O)c2=O)cc1	-2.2%	21.1	-4.6%	-13.0%	u	22.1%
O=C(NCc1ccccc1Cl)c1cnc2sc(N3CCCCC3)nn2c1=O	x	x	x	13µM*	9.2µM*	x
CC1(Oc2ccccc2-c2ccno2)CCN(Cc2csc3ccccc23)C1 (stereo unspecified)	u	0.0	-25.5%	18.4µM*	u	x
Cc1ccc(S(=O)(=O)c2nnn3c2nc(N2CCN(c4ccc(F)cc4)CC2)c2cc(Cl)ccc23)cc1C	x	x	x	-11.2%	-8.7%	x
SMILES	HT1080 IDH1KD tx	IL-1B inflam inh	HT1080NT lethal	DT40 TDP1 CPT	DT40 TDP1 no CPT	ELG1 repair inh
Cc1ccc(C)c(Oc2cc(NN3CCCCC3)c([N+](=O)[O-])cc2[N+](=O)[O-])c1	11.9%	6.7	13.9%	u	-21.8%	-10.9%
OCCN(CCO)CC(O)COCCC12CC3CC(CC(C3)C1)C2 (stereo unspecified)	u	-29.3	u	u	20.6µM*	9.7%
N#C/C(=C(/O)C(Cl)(Cl)Cl)c1nc2ccccc2[nH]1	-0.1%	-6.9	-7.2%	8.2µM*	9.2µM*	-15.0%
COCC(=O)NCc1ccc2c(c1)cc(C)n2C	-1.6%	3.6	1.7%	8.9%	-2.0%	13.6%
CC(=O)c1cc(CCC(=O)NC2CCCCCC2)oc1C	14.8%	17.8	10.2%	0.3%	-1.5%	13.9%
CN(C)CCCSc1nc(-c2ccccc2)nc2c1CCC2	-10.0%	-53.1*	-22.3%	u	u	13.0%
COc1ccc(CN2CCNC(=O)C2CC(=O)NCCCC2CCCC2)c(F)c1 (stereo unspecified)	-6.5%	-11.4	-9.7%	u	u	8.3%
CC(C)C[C@H]1COc2cccc(N3CCC[C@H]3CO)c2S(=O)(=O)N1	29.4%	98.5	13.8%	-22.4%	-20.5%	x
COc1ccccc1CNCCCCCCNCCCCCCCCNCCCCCCNCc1ccccc1OC	x	x	x	13µM*	6.51µM*	x
O=C(/C=C/c1ccccc1)N(c1ccccn1)C1CCCCC1	2.4%	4.2	8.9%	u	u	8.5%
CCOC(=O)/C(C#N)=C\c1ccc(N2CCN(C/C=C/c3ccccc3)CC2)cc1	-12.7%	6.4	-8.5%	u	20.6µM*	u
CCCc1nnc(NC(=S)Nc2ccccc2)s1	11.7%	-4.5	15.6%	4.61µM*	3.26µM*	u
Clc1cccc(OCCn2cncn2)c1Cl	9.3%	31.8	13.1%	-18.1%	-20.7%	7.7%
COc1ccc(OC)c(-n2c(C)ccc2-c2ccc(S(C)(=O)=O)cc2)c1	-1.3%	-20.1	-1.0%	18.4µM*	u	0.0%
O=c1c(-c2cccs2)nc2cnc(N3CCOCC3)nc2n1-c1ccccc1	x	x	x	-9.1%	-16.5%	x
Cn1c(NCCN2CCCC2)nc2cc(-c3ccsc3)sc2c1=O	u	-63.3*	u	20.6µM*	14.6µM*	x
O=C(NC1CCCCCC1)c1c(F)c(F)c(F)c(F)c1F	7.2%	-90.8*	5.4%	0.3%	-13.7%	-5.6%
O=C(N/N=C/c1cc(Cl)ccc1O)c1ccncc1	4.11µM*	217.4	6.51µM*	5.8µM*	3.26µM*	14.6µM*
Cc1ccc(NS(=O)(=O)c2ccc3c(c2)NC(=O)C(C)C(=O)N3)cc1F (stereo unspecified)	x	x	x	-29.7%	u	x
COc1ccc(/C=C2/C(=O)ON=C2C)cc1Cl	-9.2%	-25.1	-22.6%	u	u	12.4%
COc1cccc(OCCn2cc(C(=O)c3ccco3)c3ccccc32)c1	u	-20.7	-25.1%	16.4µM*	16.4µM*	u
O=CNc1cc(-c2ccsc2)cn2c(-c3ccccc3)cnc12	u	24.2	u	16.4µM*	20.6µM*	x
